Common to all, as to experiment: DAPPL (digital affinity profiling via proximity ligation, sequencing); 10 mM Tris-HCl pH 7.5, 50 mM NaCl, 1 mM DTT, 4% glycerol, room temperature, 30 min; GST-TFs on glutathione beads, 16-mer random dsDNA library, 0.1% formaldehyde crosslink after washing; high values mean tight binding
In one assay the target is T1, ERG (Homo sapiens, UniProt P11308 1-479).
T1 sequence: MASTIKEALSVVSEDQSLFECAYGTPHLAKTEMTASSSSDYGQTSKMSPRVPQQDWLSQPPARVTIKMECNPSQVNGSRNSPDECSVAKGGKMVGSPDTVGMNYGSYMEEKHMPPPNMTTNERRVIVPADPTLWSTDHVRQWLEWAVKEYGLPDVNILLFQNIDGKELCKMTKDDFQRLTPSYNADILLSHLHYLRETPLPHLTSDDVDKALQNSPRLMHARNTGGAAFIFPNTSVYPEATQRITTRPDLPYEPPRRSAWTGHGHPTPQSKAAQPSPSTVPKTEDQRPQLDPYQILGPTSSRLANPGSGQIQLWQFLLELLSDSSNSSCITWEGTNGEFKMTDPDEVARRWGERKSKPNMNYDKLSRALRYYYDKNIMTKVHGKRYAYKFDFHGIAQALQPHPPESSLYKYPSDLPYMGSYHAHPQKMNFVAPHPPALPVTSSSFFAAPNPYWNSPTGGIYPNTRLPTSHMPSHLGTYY
The note with it: protein: recombinant; tags: N-terminal GST; dsDNA, one strand shown. The method in brief:
(§1)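 A tag-only sample was pooled with DNA-barcoded human transcription factors that had been expressed in yeast as GST fusions and captured on glutathione beads. The pools were incubated for 30 min at room temperature with 200 nmole of a random double-stranded 16-mer DNA library in Tris/NaCl/DTT/glycerol buffer, then washed, crosslinked with 0.1% formaldehyde, proximity-ligated (BsaI/T4 ligase, 1 h, 37 °C), PCR-amplified and sequenced on an Illumina NextSeq500. Binding signal is each hexamer's read frequency for a factor divided by its frequency for the tag-only sample.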

The target of the next assay is ELF1 (Homo sapiens, UniProt P32519 1-619). The note with it: protein: recombinant; tags: N-terminal GST; dsDNA, one strand shown. An outline of the steps:
as §1

The target in the next assay is T2, EHF (Homo sapiens, UniProt Q9NZC4 1-300).
T2 sequence: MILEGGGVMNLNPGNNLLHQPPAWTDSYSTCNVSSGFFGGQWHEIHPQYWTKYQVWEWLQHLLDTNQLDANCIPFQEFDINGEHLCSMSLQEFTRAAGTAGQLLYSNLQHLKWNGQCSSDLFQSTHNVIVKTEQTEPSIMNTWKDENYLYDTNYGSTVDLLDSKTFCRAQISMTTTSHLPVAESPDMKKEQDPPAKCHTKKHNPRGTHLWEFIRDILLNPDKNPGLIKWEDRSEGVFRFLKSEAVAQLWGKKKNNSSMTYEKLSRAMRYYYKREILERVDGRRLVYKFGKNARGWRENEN
Conditions: protein: recombinant; tags: N-terminal GST; dsDNA, one strand shown. The method in brief: as §1

The next assay deals with T3, FEV (Homo sapiens, UniProt Q99581 1-238).
T3 sequence: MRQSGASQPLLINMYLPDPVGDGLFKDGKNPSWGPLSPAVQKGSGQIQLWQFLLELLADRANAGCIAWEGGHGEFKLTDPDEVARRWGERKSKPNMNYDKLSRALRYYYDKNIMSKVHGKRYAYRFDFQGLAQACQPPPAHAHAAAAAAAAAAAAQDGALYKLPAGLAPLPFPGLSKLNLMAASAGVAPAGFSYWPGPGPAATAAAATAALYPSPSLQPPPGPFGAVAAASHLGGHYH
The note with it: protein: recombinant; tags: N-terminal GST; dsDNA, one strand shown. The method in brief: as §1

For a further assay, the target named is HSF1 (Homo sapiens, UniProt Q00613 1-529). Conditions: protein: recombinant; tags: N-terminal GST; chain copies: 3; dsDNA, one strand shown. An outline of the steps:
as §1

A further assay concerns the target ELF4 (Homo sapiens, UniProt Q99607 1-663). Conditions: protein: recombinant; tags: N-terminal GST; dsDNA, one strand shown. The method in brief:
as §1

A further assay has as its target T4, ELK4 (Homo sapiens, UniProt P28324-2 1-405).
T4 sequence: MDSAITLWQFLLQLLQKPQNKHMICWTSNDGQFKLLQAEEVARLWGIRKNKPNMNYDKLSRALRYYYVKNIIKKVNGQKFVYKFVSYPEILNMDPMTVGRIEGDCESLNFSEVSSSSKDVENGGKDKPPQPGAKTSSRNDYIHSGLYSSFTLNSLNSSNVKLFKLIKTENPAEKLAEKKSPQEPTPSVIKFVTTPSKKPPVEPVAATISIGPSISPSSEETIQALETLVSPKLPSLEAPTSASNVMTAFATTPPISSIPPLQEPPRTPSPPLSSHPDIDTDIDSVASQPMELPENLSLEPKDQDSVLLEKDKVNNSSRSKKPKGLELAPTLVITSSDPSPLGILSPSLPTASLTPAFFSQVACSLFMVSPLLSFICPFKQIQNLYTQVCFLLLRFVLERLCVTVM
The note with it: protein: recombinant; tags: N-terminal GST; dsDNA, one strand shown. The method in brief: as §1

In a further assay the target is T5, ETV2 (Homo sapiens, UniProt O00321 1-342).
T5 sequence: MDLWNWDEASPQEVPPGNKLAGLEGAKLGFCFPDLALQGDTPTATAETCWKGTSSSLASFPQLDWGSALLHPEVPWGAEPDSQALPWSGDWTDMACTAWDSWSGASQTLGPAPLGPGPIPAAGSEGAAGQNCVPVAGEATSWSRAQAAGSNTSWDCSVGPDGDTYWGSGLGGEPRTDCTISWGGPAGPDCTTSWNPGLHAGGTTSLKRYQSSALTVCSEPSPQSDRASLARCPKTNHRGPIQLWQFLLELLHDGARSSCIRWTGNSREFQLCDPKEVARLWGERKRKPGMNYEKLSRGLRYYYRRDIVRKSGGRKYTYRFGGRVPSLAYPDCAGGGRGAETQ
The note with it: protein: recombinant; tags: N-terminal GST; dsDNA, one strand shown. The method in brief:
as §1

A further assay has as its target CRX (Homo sapiens, UniProt O43186 1-299). Conditions: protein: recombinant; tags: N-terminal GST; dsDNA, one strand shown. An outline of the steps: as §1
The target of another assay is ETV1 (Homo sapiens, UniProt P50549 1-477). Conditions: protein: recombinant; tags: N-terminal GST; dsDNA, one strand shown. The method in brief: as §1
ETV1, sequence (P50549 whole entry): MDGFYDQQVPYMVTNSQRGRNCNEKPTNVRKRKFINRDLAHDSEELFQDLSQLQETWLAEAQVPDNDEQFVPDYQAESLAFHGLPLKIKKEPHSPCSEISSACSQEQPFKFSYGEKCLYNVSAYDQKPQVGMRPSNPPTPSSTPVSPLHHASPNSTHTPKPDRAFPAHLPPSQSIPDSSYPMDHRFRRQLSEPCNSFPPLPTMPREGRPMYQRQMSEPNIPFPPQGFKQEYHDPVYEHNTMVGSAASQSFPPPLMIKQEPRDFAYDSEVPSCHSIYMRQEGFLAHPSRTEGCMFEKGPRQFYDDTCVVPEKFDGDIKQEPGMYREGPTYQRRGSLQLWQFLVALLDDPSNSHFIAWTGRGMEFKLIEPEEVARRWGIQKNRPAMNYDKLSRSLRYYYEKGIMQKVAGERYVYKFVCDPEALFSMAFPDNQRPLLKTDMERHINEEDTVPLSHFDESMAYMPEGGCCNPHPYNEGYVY
Another assay has as its target T6, ETV3L (Homo sapiens, UniProt Q6ZN32 1-361).
T6 sequence: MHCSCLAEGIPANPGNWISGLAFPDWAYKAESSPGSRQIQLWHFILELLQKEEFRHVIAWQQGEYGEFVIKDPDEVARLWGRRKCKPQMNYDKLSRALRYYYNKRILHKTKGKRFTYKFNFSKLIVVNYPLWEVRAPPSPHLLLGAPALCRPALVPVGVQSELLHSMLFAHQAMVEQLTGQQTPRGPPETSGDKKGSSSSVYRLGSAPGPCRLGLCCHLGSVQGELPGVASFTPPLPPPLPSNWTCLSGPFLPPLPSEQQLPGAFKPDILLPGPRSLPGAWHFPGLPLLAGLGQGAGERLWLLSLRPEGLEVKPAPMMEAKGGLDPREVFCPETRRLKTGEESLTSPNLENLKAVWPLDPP
Conditions: protein: recombinant; tags: N-terminal GST; dsDNA, one strand shown. An outline of the steps:
as §1

The target in another assay is T7, ETS2 (Homo sapiens, UniProt P15036 1-469).
T7 sequence: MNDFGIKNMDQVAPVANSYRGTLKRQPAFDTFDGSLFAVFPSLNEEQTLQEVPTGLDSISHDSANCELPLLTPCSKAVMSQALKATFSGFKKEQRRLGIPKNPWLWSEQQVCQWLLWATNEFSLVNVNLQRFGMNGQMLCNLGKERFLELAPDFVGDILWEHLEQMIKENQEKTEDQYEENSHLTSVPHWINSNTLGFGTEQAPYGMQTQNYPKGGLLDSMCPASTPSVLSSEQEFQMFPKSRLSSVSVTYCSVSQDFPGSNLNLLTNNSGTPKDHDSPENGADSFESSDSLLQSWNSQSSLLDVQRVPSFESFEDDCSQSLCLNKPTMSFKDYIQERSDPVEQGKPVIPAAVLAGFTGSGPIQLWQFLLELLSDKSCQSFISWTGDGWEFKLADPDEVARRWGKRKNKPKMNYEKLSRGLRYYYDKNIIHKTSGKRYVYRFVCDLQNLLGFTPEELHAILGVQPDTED
The note with it: protein: recombinant; tags: N-terminal GST; dsDNA, one strand shown. An outline of the steps: as §1

For a further assay, the target named is T8, SPDEF (Homo sapiens, UniProt O95238 1-335).
T8 sequence: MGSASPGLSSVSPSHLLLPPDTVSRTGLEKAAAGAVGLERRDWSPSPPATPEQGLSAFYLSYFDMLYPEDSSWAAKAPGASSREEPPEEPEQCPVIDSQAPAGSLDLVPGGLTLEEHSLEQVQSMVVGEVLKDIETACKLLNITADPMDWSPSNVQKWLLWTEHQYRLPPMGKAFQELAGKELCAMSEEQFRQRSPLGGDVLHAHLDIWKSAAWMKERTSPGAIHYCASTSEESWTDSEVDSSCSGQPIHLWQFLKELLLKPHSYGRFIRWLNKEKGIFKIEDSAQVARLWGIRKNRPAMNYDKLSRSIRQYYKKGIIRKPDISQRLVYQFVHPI
Conditions: protein: recombinant; tags: N-terminal GST; dsDNA, one strand shown. The method in brief:
as §1

Another assay addresses T9, ETV7 (Homo sapiens, UniProt Q9Y603 1-341).
T9 sequence: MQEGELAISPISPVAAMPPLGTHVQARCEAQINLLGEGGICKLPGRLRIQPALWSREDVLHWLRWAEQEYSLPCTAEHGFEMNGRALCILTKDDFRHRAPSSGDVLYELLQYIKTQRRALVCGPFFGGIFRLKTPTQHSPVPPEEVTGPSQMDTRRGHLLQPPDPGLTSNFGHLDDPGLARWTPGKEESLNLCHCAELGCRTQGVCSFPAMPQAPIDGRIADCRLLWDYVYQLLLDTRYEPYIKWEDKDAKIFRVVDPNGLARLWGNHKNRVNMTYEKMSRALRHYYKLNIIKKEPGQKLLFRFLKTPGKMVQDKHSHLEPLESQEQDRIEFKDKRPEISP
The note with it: protein: recombinant; tags: N-terminal GST; dsDNA, one strand shown. An outline of the steps:
as §1

For the next assay, the target named is T10, ETV3 (Homo sapiens, UniProt P41162-2 1-143).
T10 sequence: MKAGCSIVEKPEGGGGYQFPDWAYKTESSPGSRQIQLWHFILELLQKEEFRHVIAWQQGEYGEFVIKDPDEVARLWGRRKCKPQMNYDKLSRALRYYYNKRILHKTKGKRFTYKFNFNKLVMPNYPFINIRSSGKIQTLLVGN
Conditions: protein: recombinant; tags: N-terminal GST; dsDNA, one strand shown. The method in brief: as §1

Another assay addresses ETV6 (Homo sapiens, UniProt P41212 1-452). The note with it: protein: recombinant; tags: N-terminal GST; dsDNA, one strand shown. The method in brief: as §1

ELF4, sequence (Q99607 whole entry): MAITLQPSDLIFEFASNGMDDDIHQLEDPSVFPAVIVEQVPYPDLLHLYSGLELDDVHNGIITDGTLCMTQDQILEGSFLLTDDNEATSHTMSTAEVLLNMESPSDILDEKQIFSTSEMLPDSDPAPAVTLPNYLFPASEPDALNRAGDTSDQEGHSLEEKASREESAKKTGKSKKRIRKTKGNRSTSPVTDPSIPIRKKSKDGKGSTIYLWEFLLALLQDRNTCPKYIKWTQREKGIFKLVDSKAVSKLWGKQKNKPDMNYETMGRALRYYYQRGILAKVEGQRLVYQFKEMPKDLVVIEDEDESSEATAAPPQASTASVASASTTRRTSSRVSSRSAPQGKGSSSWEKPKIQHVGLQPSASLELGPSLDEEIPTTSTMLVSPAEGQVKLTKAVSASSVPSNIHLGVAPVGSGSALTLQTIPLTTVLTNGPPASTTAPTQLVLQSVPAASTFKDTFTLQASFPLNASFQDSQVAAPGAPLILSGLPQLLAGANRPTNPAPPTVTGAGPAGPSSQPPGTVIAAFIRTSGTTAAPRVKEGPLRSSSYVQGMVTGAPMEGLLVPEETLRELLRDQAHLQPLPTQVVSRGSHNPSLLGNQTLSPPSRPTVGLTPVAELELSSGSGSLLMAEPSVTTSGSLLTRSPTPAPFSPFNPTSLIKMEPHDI
CRX, sequence (O43186 whole entry): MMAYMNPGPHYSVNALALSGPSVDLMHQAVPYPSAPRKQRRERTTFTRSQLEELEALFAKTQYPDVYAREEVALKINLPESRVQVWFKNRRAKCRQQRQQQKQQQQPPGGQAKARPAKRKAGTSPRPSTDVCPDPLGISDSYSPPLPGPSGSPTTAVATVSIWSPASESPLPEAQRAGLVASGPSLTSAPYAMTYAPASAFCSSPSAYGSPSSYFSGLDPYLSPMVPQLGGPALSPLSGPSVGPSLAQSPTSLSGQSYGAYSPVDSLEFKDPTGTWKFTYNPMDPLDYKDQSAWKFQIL
ETV6, sequence (P41212 whole entry): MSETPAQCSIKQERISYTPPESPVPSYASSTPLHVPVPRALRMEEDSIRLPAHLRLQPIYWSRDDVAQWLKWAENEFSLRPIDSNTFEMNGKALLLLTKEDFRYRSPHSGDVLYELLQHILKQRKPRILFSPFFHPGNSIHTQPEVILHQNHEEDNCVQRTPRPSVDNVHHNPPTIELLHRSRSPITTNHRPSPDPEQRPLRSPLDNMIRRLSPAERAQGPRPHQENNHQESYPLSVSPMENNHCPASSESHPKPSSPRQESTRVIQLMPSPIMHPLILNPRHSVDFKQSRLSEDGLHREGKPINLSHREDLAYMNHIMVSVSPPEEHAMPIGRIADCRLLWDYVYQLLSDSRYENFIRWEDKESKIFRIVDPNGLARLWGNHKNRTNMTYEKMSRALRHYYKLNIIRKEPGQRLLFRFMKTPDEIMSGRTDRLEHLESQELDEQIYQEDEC
HSF1, sequence (Q00613 whole entry): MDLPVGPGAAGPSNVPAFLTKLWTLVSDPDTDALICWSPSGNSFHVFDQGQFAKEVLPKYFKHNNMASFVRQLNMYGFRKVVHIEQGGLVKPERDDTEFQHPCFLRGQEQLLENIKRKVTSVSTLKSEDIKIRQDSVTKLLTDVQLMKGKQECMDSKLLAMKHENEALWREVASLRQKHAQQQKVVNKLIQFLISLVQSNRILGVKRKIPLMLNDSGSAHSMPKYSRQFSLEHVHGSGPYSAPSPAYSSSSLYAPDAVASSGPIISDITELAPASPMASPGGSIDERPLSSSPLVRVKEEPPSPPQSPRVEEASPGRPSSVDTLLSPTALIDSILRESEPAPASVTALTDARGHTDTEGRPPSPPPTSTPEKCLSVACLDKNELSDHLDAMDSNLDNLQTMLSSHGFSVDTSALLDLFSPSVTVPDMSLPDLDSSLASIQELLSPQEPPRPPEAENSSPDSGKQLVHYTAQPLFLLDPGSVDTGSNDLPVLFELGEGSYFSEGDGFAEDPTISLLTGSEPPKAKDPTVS
ELF1, sequence (P32519 whole entry): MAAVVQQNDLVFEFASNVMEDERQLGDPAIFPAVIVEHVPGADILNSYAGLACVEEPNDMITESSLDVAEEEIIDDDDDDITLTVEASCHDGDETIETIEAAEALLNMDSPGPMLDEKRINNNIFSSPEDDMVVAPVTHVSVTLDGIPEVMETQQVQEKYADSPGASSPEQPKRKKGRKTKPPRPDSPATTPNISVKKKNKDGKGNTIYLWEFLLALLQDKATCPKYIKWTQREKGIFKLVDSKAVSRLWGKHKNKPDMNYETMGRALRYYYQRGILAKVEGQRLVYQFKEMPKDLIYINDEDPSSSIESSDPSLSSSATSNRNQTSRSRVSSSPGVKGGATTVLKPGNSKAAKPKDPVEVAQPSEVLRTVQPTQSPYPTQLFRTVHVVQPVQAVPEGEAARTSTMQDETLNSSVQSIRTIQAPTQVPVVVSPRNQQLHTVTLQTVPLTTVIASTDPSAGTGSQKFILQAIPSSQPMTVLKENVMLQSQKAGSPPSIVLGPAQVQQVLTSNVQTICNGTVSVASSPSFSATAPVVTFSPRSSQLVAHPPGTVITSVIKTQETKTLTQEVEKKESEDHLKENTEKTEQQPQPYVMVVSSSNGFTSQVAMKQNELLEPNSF

Turning to ATTAGT, the binding signal with ERG is 1.01 fold enrichment (6-mer frequency, TF over GST control); in the assay with ELF1 it was 1.03 fold enrichment (6-mer frequency, TF over GST control); with EHF, 1 fold enrichment (6-mer frequency, TF over GST control); in the assay with FEV, 1.01 fold enrichment (6-mer frequency, TF over GST control); with HSF1, 1.69 fold enrichment (6-mer frequency, TF over GST control); with ELF4 it was 1.06 fold enrichment (6-mer frequency, TF over GST control). Moreover, the binding signal in the assay with ELK4 is 1.2 fold enrichment (6-mer frequency, TF over GST control); in the assay with ETV2, 1.12 fold enrichment (6-mer frequency, TF over GST control); with CRX, 2.44 fold enrichment (6-mer frequency, TF over GST control); with ETV1 it was 1.03 fold enrichment (6-mer frequency, TF over GST control); in the assay with ETV3L it was 1.03 fold enrichment (6-mer frequency, TF over GST control); in the assay with ETS2 it was 1.01 fold enrichment (6-mer frequency, TF over GST control). The binding signal was 1.06 fold enrichment (6-mer frequency, TF over GST control) in the assay with SPDEF; 1.08 fold enrichment (6-mer frequency, TF over GST control) with ETV7; 1.01 fold enrichment (6-mer frequency, TF over GST control) with ETV3; 1.01 fold enrichment (6-mer frequency, TF over GST control) in the assay with ETV6.

Values taken from publication PMC7862700, “An all-to-all approach to the identification of sequence-specific readers for epigenetic DNA modifications on cytosine”.
